Screening data as filed in PubChem BioAssay.
HCMV antiviral – inhibitors of human cytomegalovirus; HFF cells, HCMV-luciferase reporter, 72 h; hits give low values; hit rate 4.5% among 410,000; activity change, negative = inhibition, % at 57.5 µM; in the data active = activity change below about -60%; inconclusive = no clear call, values can overlap the other calls; inactive = above about -39%
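Two compound doses tested in HFFs infected with HCMV-luciferase, MOI 1 PFU/cell, 72 h at 37C. Lysate luminescence read with OneGlo; data normalized against buffer-only and 10uM Salinomycin inhibitor controls.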
AmpC inh detg – blocks E. coli AmpC beta-lactamase in detergent assay; P00811; AmpC hydrolysis of nitrocefin, absorbance 480 nm, 0.01% Triton; Potency, µM (doses to about 114 µM), for inactives: at the highest dose activity change, negative = inhibition, actives largely listed as inhibitors; hit rate 0.041% among 370,000;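 also: potency is read from the fitted curve at half-maximal effect; 0% = no-compound wells and -100% = no-enzyme wells; nearly all actives have a fitted effect of over 25% in size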
Target sequence (P00811 whole entry, looked up): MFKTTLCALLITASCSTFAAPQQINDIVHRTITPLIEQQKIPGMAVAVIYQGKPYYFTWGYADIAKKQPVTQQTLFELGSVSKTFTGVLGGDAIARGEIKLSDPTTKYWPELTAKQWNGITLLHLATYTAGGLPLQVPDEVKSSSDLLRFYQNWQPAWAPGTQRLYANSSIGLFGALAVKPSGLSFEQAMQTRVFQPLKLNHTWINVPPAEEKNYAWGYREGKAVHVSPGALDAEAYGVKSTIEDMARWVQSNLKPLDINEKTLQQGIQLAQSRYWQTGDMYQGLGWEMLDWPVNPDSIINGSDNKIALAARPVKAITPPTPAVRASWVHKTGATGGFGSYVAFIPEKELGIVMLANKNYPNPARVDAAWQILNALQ
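AmpC (5.3 nM in the dispensed reagent) in 20 mM phosphate pH 7.0 with 0.01% (detergent screen) or 0.0001% Triton X-100 was preincubated with compounds for 15 min at room temperature. Nitrocefin was then added from an 800 uM solution, and hydrolysis was followed at 480 nm.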
HCV inhibitor – blocks hepatitis C virus; Potency, µM (series often up to 41.8 µM), inactives show at the top dose activity change, negative = inhibition, actives largely listed as inhibitors; hit rate 3.4% among 340,000; Huh7.5.1 HCVcc-Cre infection, luciferase reporter, 44 h; AID 651820; also: potency is read from the fitted curve at half-maximal effect
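Infectious HCVcc-Cre (~0.5 moi) was added to cells just after compound, with cells seeded 4 h earlier at 1,000 per well. Luciferase activity after 44 h culture reported infection; substrate was incubated 15 min at room temperature before reading.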
FMDV antiviral – antivirals against foot and mouth disease virus; FMDV antiviral cell-based qHTS; Potency, µM (series often up to 57.9 µM), for inactives: at the top dose activity change, negative = inhibition, actives largely listed as inhibitors; hit rate 1.2% among 410,000; AID 1159524; calls by dose curve; tested in HEK293T cells; also: read-out not given here; potency is read from the fitted curve at half-maximal effect; nearly all actives have a fitted effect of over 45% in size
AmpC no deterg – inhibitors of E. coli AmpC beta-lactamase without detergent. hit rate 0.52% among 330,000. P00811. AmpC nitrocefin hydrolysis, absorbance 480 nm, 0.0001% Triton. Potency, µM (highest dose often 57.1 µM), for the others: at the highest dose activity change, negative = inhibition, actives largely listed as inhibitors;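 also: potency is read from the fitted curve at half-maximal effect; plate controls were no compound for no effect and no enzyme for full effect; nearly all actives have a fitted effect of over 20% in size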
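AmpC (5.3 nM in the dispensed reagent) in 20 mM phosphate pH 7.0 with 0.01% (detergent screen) or 0.0001% Triton X-100 was preincubated with compounds for 15 min at room temperature. Nitrocefin was then added from an 800 uM solution, and hydrolysis was followed at 480 nm.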
The depositor's hits bear a star; ? = inconclusive; / = no result given. Hits are enriched below; roughly 7.3% of the tested compounds scored in any of these assays. Unless noted, calls follow the shape of the dose curve; as a rule, active = well fitted curve in the direction sought with a large enough effect; inconclusive = small, poorly fitted or top-dose-only effect, or another doubt; inactive = no such curve, though single readings can be large; an effect the other way counts as inactive or inconclusive. Unless noted, % is scaled to controls: 0 for no effect and ±100 for the full control effect.

SMILES | HCMV antiviral | AmpC inh detg | HCV inhibitor | FMDV antiviral | AmpC no deterg
COc1ccc(CNC(=O)OCCN2CCN(S(=O)(=O)c3ccc(C)cc3)CCC2=O)cc1 | -65* | 1% | -2% | 0% | 172%
COc1ccccc1C(=O)O/N=C(/c1ccncc1)c1ccc([N+](=O)[O-])cc1 | 50 | -4% | 30% | -19% | 153%
Cc1ccn2c(CNCc3cnn(C)c3)c(C(=O)N3CCCCCC3)nc2c1 | ? | 0% | 14% | 13% | 1%
C=CC[C@H](CC(=O)N(CCO)Cc1ccccc1)C(=O)N[C@H](COC(=O)[C@H](CC=C)CC(=O)OC(C)(C)C)Cc1ccccc1 | -27 | / | 11µM* | 0% | 270%
C/C(N)=C(/C#N)C(=O)CSc1nc2cc(Cl)ccc2c(=O)n1Cc1ccco1 | ? | 5% | 14µM* | -24% | -43%
CCn1c(Nc2ccccc2Cl)nc2ccccc21 | -6 | -10% | -23% | -2% | -29%
COc1cccc(CNC(=O)C2CCC(CNc3nc(=S)[nH]c4ccccc34)CC2)c1 (stereo not drawn) | 14 | 14% | 2µM* | -11% | -7%
CCC(=O)N1CCc2cc(Br)cc(S(=O)(=O)N3CCCC(C(=O)Nc4ccc(C)c(F)c4)C3)c21 (stereo not drawn) | -30 | 12% | / | -9% | /
Cc1cc(SCC(=O)NN)c2cc(Br)ccc2n1 | -66* | -7% | 3% | 27% | 40%
CC(C)CCN1C(=O)N(c2ccccc2)C(=O)C1CC(=O)Nc1ccc(Cl)cc1 (stereo not drawn) | -27 | 4% | / | 28% | /
CCn1c(SCC(=O)N2CCN(c3ccccc3)CC2)nnc1-c1c[nH]c2ccccc12 | -75* | ? | 8.9µM* | ? | 1%
CC(C)C[C@@H]1COc2cc(F)ccc2S(=O)(=O)N1 | 4 | / | / | / | /
O=C(NC1CCCCCC1)c1ccc(Cl)c(S(=O)(=O)N2CCOCC2)c1 | 23 | 2% | -18% | 5% | 0%
CCC(Sc1nc(C)cc(C)n1)C(=O)NC1=NN=C(c2ccc(C)cc2)CS1 (stereo not drawn) | -106* | -4% | ? | -14% | 28%
N#C/C(=C/c1ccc(-c2ccc(S(N)(=O)=O)cc2)o1)c1nc2ccccc2s1 | ? | -13% | 4.5µM* | -9% | -10%
O=C(O)c1cccc(NS(=O)(=O)c2ccc(-c3ccc(S(=O)(=O)Nc4cccc(C(=O)O)c4)cc3)cc2)c1 | -72* | -3% | 27% | -17% | -43%
O=C(O)c1ccc2c(c1)N(Cc1cccc(F)c1)C(=O)CS2 | -100* | -4% | 14% | -12% | -9%
COc1cc(CN2CC(=O)N(c3ccccc3Cl)C2=S)cc(OC)c1OC | -26 | -8% | ? | 32µM* | 43%
CCOc1cc(/C=N/Nc2nc3ccccc3[nH]2)cc(Br)c1OCC(=O)N(C)C | -12 | ? | ? | ? | 49%
COC(=O)c1c(NC(=O)COC(=O)c2ccc(NC(=O)CC#N)cc2)sc2c1CCCCC2 | 9 | 2% | ? | 0% | 32µM*
COc1ccc(OC)c(NC(=O)CSC2=NN3CCCC(=O)N=C3S2)c1 | 4 | -4% | -22% | -26% | -16%
O=C(c1ccco1)N1CCN(c2ncnc3sc4c(c23)CCC4)CC1 | -67* | -12% | ? | ? | 11%
COc1ccc2c(c1OC)c(=O)n1c3ccc(OC(C)C(=O)NCCN4CCOCC4)cc3c3ccnc2c31 (stereo not drawn) | -3 | -19% | ? | -19% | 211%
O=C(C1CCCCC1)N1CCN(c2nc(-c3ccc(F)cc3)cs2)CC1 | -60* | 0% | ? | ? | -10%
O=C(NC(=S)Nc1ccccc1O)c1ccc(-c2ccc(Cl)cc2)o1 | -3 | -11% | 8% | -18% | -25%
SMILES | HCMV antiviral | AmpC inh detg | HCV inhibitor | FMDV antiviral | AmpC no deterg
Cc1ccc(Cl)cc1NC(=O)Nc1cccc(OCc2cc(=O)n3ccccc3n2)c1 | -65* | -8% | / | 5% | /
COc1ccc(NC(=O)CN(C)C(=O)CCNS(=O)(=O)c2ccc(Br)cc2)cc1 | -22 | -1% | -17% | 12% | 15%
CN1/C(=C/c2cccc[n+]2C)Sc2ccccc21 | -97* | 2% | ? | ? | -2%
COc1ccc(NC(=O)CN(C)C(=O)c2c(C)nn(Cc3ccccc3)c2C)cc1 | 8 | 3% | 19% | -2% | -7%
O=C(NN=Cc1ccc(N2CCOCC2)s1)c1ccc([N+](=O)[O-])cc1 | 3 | / | 22µM* | ? | -20%
Cn1cc(C(=O)c2ccc(Cl)cc2)cc1-c1nc2ccccc2n1C | -69* | ? | 25µM* | 16µM* | -11%
CCOC(=O)N1CCN(C(=O)CSCC(=O)Nc2nc(-c3cccs3)cs2)CC1 | 29 | -1% | 13µM* | 14µM* | 28%
Cc1ccc2c(c1)CN(C(=O)CC(c1ccccc1)c1ccco1)CC(C)O2 (stereo not drawn) | / | / | / | -6% | /
ON=C1c2ccccc2-c2cc(Br)ccc21 | -64* | / | ? | 0% | /
CC(C)N1CCC(N2CCN(Cc3cnc(-c4ccccc4)s3)CC2CCO)CC1 (stereo not drawn) | 24 | 1% | ? | 6% | -9%
Cc1ccc(NC(=O)Cn2c(=O)cnc3ccccc32)cc1S(=O)(=O)N1CCCCC1 | ? | 3% | 11µM* | ? | -8%
Cc1cccc(-c2cccc(NC(=O)C3CCCN(C(=O)c4csc(C)n4)C3)c2)c1 (stereo not drawn) | ? | -9% | 7.9µM* | -12% | 146%
CCOC(=O)C1CCN(c2ncnc3c2c(-c2ccccc2)cn3-c2ccc(C)c(Cl)c2)CC1 | -18 | -2% | / | -11% | /
COc1ccc(S(=O)(=O)N2CCOC23CCN(S(=O)(=O)c2ccc(C)cc2)CC3)cc1 | -25 | -10% | ? | 36% | -17%
O=C(c1ccccc1Cl)N1CCSCCS1(=O)=O | -16 | / | / | / | /
N=c1c(S(=O)(=O)c2ccccc2)cc2c(=O)n3ccccc3nc2n1C1CCCC1 | 71 | ? | ? | 6% | -1%
C/C(CC1CC(C)OC1=O)=N\NC(N)=S (stereo not drawn) | 23 | 4% | 4% | 7% | -23%
O=C(NCc1cccnc1)/C(=C\c1ccc(-c2cccc(Cl)c2)o1)S(=O)(=O)c1ccccc1 | -103* | 5% | ? | 18µM* | 2%
CCOc1cc2c3c(c1)C1(C(=O)N3C(C)(C)CC2C)C(C#N)=C(N)N2C(=C1C#N)Nc1ccccc12 (stereo not drawn) | -8 | 1% | ? | -10% | 13µM*
CC(C)C(=O)NCC1CCC2(CCN(Cc3ccc(-c4ccccc4Cl)o3)CC2)O1 (stereo not drawn) | / | / | / | -1% | /
CC(C)NC(=O)c1cn([C@H]2CC[C@@H](NC(=O)/C=C/c3cccs3)CC2)nn1 | / | / | / | 0% | /
COc1ccc(C)c2sc(NC(=O)C3=COCCO3)nc12 | 65 | ? | -27% | / | 40µM*
CN(CC(=O)Nc1ccc(S(=O)(=O)N2CCCC2)cc1)Cc1c(F)cccc1Cl | -70* | ? | ? | ? | 3%
